The values below come from PubChem BioAssay (NCATS).

The subject of one assay is NIH3T3. Nature of the assay: qHTS assay to identify novel small-molecules to repurpose for Merkel cell carcinoma treatment (AID 1296009). Further: nearly all actives have a fitted effect of over 60% in size. Further: potency means the concentration at half of the fitted maximal effect. Particulars: MCC and control cell lines, CellTiter-Glo viability, 72 h; at 44.8 µM (top of the series) unless noted. A digest of the protocol: (§1)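 Cells were treated for 72 hr at 37 degree celsius with compounds in 8- or 11-point dose response. Viability was read by CellTiter-Glo luminescence, normalized to no-cell (cytotoxicity) and DMSO controls.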

The test system of another assay is UISO. The assay is described as above. Particulars: MCC and control cell lines, CellTiter-Glo viability, 72 h; series mostly up to 46 µM. A digest of the protocol: as §1
The next assay concerns WaGa. The assay is described as above. Particulars: MCC and control cell lines, CellTiter-Glo viability, 72 h; series mostly up to 46 µM. A digest of the protocol: as §1
The next assay concerns C33A. Nature of the assay: Primary qHTS to identify gynecologic anti-cancer compounds using libraries of approved drugs and bioactive compounds (AID 1345084). Further: on the % scale 0 is the no-effect control and ±100 the full control effect; nearly all actives have a fitted effect of over 55% in size. Particulars: Gynecologic cancer cell panel viability, ATPlite luminescence, 48 h; series mostly up to 57.5 µM. A digest of the protocol:
(§2)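 Cell viability after 48 h drug treatment, ATPlite luminescence readout; five doses.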

The subject of the next assay is CAOV3. Described as above. Particulars: Gynecologic cancer cell panel viability, ATPlite luminescence, 48 h; series mostly up to 57.5 µM. A digest of the protocol: as §2
The test system of the next assay is CASKI. The assay is described as above. Particulars: Gynecologic cancer cell panel viability, ATPlite luminescence, 48 h; series mostly up to 57.5 µM. A digest of the protocol:
as §2

Another assay has as its system Es-2. Described as above. Particulars: Gynecologic cancer cell panel viability, ATPlite luminescence, 48 h; series mostly up to 57.5 µM. A digest of the protocol: as §2
Another assay has as its system HeLa. The assay is described as above. Particulars: Gynecologic cancer cell panel viability, ATPlite luminescence, 48 h; series mostly up to 57.5 µM. A digest of the protocol:
as §2

Another assay deals with Hek293T. The description is as above. Particulars: Gynecologic cancer cell panel viability, ATPlite luminescence, 48 h, control line for the selectivity index; series mostly up to 57.5 µM. A digest of the protocol: as §2
Another assay has as its system JEG-3. The assay is described as above. Particulars: Gynecologic cancer cell panel viability, ATPlite luminescence, 48 h; series mostly up to 57.5 µM. A digest of the protocol: as §2
The next assay deals with OV90. The assay is described as above. Particulars: Gynecologic cancer cell panel viability, ATPlite luminescence, 48 h; series mostly up to 57.5 µM. A digest of the protocol: as §2
A further assay concerns PA-1. The description is as above. Particulars: Gynecologic cancer cell panel viability, ATPlite luminescence, 48 h; series mostly up to 57.5 µM. A digest of the protocol: as §2
Another assay concerns SKOV3. Described as above. Particulars: Gynecologic cancer cell panel viability, ATPlite luminescence, 48 h; series mostly up to 57.5 µM. A digest of the protocol:
as §2

Another assay deals with Tov-21-G. The assay is described as above. Particulars: Gynecologic cancer cell panel viability, ATPlite luminescence, 48 h; series mostly up to 57.5 µM. A digest of the protocol:
as §2

For another assay, the system named is Tov112D. Described as above. Particulars: Gynecologic cancer cell panel viability, ATPlite luminescence, 48 h; series mostly up to 57.5 µM. A digest of the protocol: as §2
Assay [1] is described as follows: Drug repurposing screens with cells derived from glioblastoma tumor samples (AID 1345199). Further: on the % scale 0 is the no-effect control and ±100 the full control effect; nearly all actives have a fitted effect of over 40% in size. Particulars: GBM patient neurospheres viability, ATP luminescence, 48 h. A digest of the protocol: (§3)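 Four patient lines of CD133+ GBM neurospheres were screened at several concentrations; hits were retested in those lines plus three slower-growing GBM lines, using 48-hour treatment and ATP-based viability.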

A further assay relates to astro. The assay is described as above. Particulars: viability, ATP luminescence, 48 h; series mostly up to 45.9 µM. A digest of the protocol: as §3
Assay [2] is described as follows: qHTS assay for small molecule activators of the human pregnane X receptor (PXR) signaling pathway (AID 720659; call rule not given here; further: 0% is about no effect).
In assay [3] the target is Nuclear receptor subfamily 1 group I member 2 (Rattus norvegicus) (UniProt Q9R1A7). Nature of the assay: qHTS assay for small molecule activators of the rat pregnane X receptor (rPXR) signaling pathway (AID 651751; call rule not given here; further: 0% is about no effect). Particulars: rPXR reporter cells, luciferase (One-Glo), 24 h.
Nuclear receptor subfamily 1 group I member 2 (Rattus norvegicus), sequence (Q9R1A7 whole entry, looked up): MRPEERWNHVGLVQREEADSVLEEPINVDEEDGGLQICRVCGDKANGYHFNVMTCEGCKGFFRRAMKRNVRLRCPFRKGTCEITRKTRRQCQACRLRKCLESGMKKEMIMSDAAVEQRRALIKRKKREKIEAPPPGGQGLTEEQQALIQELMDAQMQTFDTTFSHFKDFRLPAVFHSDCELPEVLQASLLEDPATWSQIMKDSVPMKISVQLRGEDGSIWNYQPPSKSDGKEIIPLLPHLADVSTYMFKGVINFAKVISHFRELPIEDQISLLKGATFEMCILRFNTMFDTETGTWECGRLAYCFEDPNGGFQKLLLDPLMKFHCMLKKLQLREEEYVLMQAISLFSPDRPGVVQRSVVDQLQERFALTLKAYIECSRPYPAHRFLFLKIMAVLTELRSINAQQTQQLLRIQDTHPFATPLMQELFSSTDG
Where [4] appears, read: at 45.9 µM (top of the series), tumour line D.
The mark [5] stands for this setting: at 46 µM (top of the series), tumour line A.
Setting [6] is: at 46.1 µM (top of the series), tumour line C.
The mark [7] stands for this setting: at 45.9 µM (top of the series), tumour line B.

“And” between values parts separate entries of the source, which are not always exact repeats. Equal entries are not always repeated. Records with an inconclusive call do not appear. Some structures have more than one record in an assay (separate samples or runs), and their calls can disagree. The source made the active and inactive calls. Unless noted, the call rests on the fitted dose curve; in most records, active means well fitted curve in the direction sought with a large enough effect; inconclusive means small, poorly fitted or top-dose-only effect, or another doubt; inactive means no such curve, though single readings can be large; an effect the other way counts as inactive or inconclusive.

In the case of `NC(N)=NC(=O)c1nc(Cl)c(N)nc1N`, the compound was classed as inactive (in the assay on NIH3T3; in assay [2]). Besides, the Potency entry with UISO, in the assay with C33A, with CAOV3, in the assay with CASKI, in the assay with Es-2 and with HeLa was “inactive” each time. Further, the Potency result with Hek293T, with JEG-3, in the assay on OV90, with PA-1, with SKOV3 and in the assay on Tov-21-G was “inactive” throughout. The Potency entry in the assay with Tov112D and in the assay with astro was “inactive” each time. For the same compound, the Potency result in the assay with WaGa is “inactive and 29.9 µM (active)”. The activity, negative = cell killing is -15.1% (inactive) in [1] (setting [4]), 18.9% (inactive) in assay [1] (setting [5]) and -11.2% (inactive) in assay [1] (setting [6]).
As to `Cc1[nH]c(=O)c(C#N)cc1-c1ccncc1`, in the assay with NIH3T3, the result was inactive. The Potency entry with UISO, with WaGa, in the assay with C33A, in the assay with CAOV3, in the assay with CASKI and with Es-2 was “inactive” in each case. In addition, the Potency result in the assay on HeLa, in the assay on Hek293T, in the assay with JEG-3, in the assay on OV90, in the assay on PA-1 and with SKOV3 was “inactive” in each case. For the same compound, the Potency entry in the assay with Tov-21-G, in the assay with Tov112D and with astro was “inactive” throughout. Further, the activity, negative = cell killing was -10.7% (inactive) in [1] (setting [7]); 4.86% (inactive) in [1] (setting [4]); -23.5% (inactive) in assay [1] (setting [5]); 2.71% (inactive) in assay [1] (setting [6]); -14.8% (inactive) in assay [1] (at 91.6 µM (top of the series), tumour line B); 7.24% (inactive) in assay [1] (at 91.6 µM (top of the series), tumour line D). In addition, the activity, negative = cell killing in assay [1] (at 99.2 µM (top of the series), tumour line C) was -28.5% (inactive). The max response in assay [3] is 2.46% (inactive).
In the case of `O=C1CCc2cc(OCCCCc3nnnn3C3CCCCC3)ccc2N1`, the compound was classed as inactive in the assay on NIH3T3. Besides, the Potency entry in the assay on UISO, in the assay on WaGa, in the assay on C33A, in the assay with CAOV3, in the assay with CASKI and with Es-2 was “inactive” throughout. Also, the Potency entry with HeLa, in the assay with Hek293T, in the assay on JEG-3, in the assay with PA-1, with SKOV3 and in the assay with Tov-21-G was “inactive” throughout. Moreover, the Potency entry in the assay with Tov112D and with astro was “inactive” each time. The activity, negative = cell killing in assay [1] (setting [7]) was -16.9% (inactive); in assay [1] (setting [4]), -10.7% (inactive); in assay [1] (setting [6]), -10.2% (inactive).
For `Cc1cnc(NC(=O)C2=C(O)c3ccccc3S(=O)(=O)N2C)s1`, the outcome in the assay with NIH3T3 was inactive. Besides, the Potency entry in the assay on UISO, in the assay with WaGa, in the assay on C33A, in the assay with CAOV3, in the assay on CASKI and in the assay with Es-2 was “inactive” each time. For the same compound, the Potency entry in the assay on HeLa, in the assay with Hek293T, in the assay with JEG-3, in the assay with OV90, with PA-1 and in the assay with SKOV3 was “inactive” in each case. For the same compound, the Potency result in the assay on Tov-21-G, with Tov112D and with astro was “inactive” throughout. Moreover, the activity, negative = cell killing in [1] (setting [7]) was -11.1% (inactive) and -5.23% (inactive); in assay [1] (setting [4]), 7.55% (inactive) and -2.79% (inactive); in [1] (setting [5]), -27.8% (inactive); in assay [1] (setting [6]) it was 4.05% (inactive) and -0.835% (inactive).
Regarding `NS(=O)(=O)c1cc2c(cc1Cl)NC=NS2(=O)=O`, the call in the assay with NIH3T3 was inactive. The Potency entry in the assay with UISO, in the assay with WaGa, with C33A, in the assay with CAOV3, in the assay with CASKI and with Es-2 was “inactive” in each case. Besides, the Potency result in the assay with HeLa, in the assay with Hek293T, in the assay on JEG-3, in the assay with PA-1, with SKOV3 and in the assay on Tov-21-G was “inactive” in each case. Further, the Potency entry in the assay with Tov112D and in the assay on astro was “inactive” in each case. The figures for the activity, negative = cell killing in [1] (setting [7]), in [1] (setting [4]) and in [1] (setting [6]) were -4.14% (inactive), -10.8% (inactive) and 23.2% (inactive), respectively. Further, the max response in [3] is -2.2% (inactive).
